# Legend:
# Experiment in all cases: DAPPL (digital affinity profiling via proximity ligation, sequencing); 10 mM Tris-HCl pH 7.5, 50 mM NaCl, 1 mM DTT, 4% glycerol, room temperature, 30 min; GST-TFs on glutathione beads, 16-mer random dsDNA library, 0.1% formaldehyde crosslink after washing; high values mean tight binding
# FLI1 = biological target: T1, FLI1 (Homo sapiens, UniProt Q01543 1-452); details: protein: recombinant; tags: N-terminal GST; dsDNA, one strand shown
# T1 sequence: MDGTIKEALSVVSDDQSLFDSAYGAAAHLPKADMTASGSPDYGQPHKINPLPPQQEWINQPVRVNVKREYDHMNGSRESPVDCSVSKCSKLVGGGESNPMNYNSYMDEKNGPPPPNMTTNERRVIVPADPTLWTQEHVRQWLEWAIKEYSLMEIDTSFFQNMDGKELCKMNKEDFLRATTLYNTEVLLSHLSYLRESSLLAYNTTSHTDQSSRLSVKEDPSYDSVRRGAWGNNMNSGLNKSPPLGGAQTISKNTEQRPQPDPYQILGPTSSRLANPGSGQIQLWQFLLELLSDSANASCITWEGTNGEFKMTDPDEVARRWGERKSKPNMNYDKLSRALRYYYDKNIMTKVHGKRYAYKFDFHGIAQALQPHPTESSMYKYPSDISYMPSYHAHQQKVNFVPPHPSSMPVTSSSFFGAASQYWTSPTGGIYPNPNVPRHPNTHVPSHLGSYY
# In short: (§1)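 GST fusions of human transcription factors were expressed in yeast and captured with glutathione beads. Once given DNA barcodes and pooled alongside a tag-only sample, they were incubated for 30 min at room temperature with 200 nmole of a random double-stranded 16-mer DNA library in Tris/NaCl/DTT/glycerol buffer, then washed, crosslinked (0.1% formaldehyde), proximity-ligated, PCR-amplified and sequenced on an Illumina NextSeq500. The binding signal of each hexamer is its read frequency for a factor divided by its frequency for the tag-only sample.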
# ELK1 = biological target: T2, ELK1 (Homo sapiens, UniProt P19419 1-428); details: protein: recombinant; tags: N-terminal GST; dsDNA, one strand shown
# T2 sequence: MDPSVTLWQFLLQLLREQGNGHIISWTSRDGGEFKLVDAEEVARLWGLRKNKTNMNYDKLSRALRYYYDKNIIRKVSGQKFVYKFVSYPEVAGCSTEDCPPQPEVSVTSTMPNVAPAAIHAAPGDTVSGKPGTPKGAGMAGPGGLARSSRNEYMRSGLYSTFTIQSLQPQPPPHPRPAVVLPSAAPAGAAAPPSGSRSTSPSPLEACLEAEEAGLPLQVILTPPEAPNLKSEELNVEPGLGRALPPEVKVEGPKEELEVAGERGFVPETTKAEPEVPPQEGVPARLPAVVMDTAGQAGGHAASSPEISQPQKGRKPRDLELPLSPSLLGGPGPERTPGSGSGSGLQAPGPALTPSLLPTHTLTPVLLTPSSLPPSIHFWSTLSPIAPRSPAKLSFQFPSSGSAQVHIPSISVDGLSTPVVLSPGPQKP
# In short: as §1
# GABPA = biological target: T3, GABPA (Homo sapiens, UniProt Q06546 1-454); details: protein: recombinant; tags: N-terminal GST; dsDNA, one strand shown
# T3 sequence: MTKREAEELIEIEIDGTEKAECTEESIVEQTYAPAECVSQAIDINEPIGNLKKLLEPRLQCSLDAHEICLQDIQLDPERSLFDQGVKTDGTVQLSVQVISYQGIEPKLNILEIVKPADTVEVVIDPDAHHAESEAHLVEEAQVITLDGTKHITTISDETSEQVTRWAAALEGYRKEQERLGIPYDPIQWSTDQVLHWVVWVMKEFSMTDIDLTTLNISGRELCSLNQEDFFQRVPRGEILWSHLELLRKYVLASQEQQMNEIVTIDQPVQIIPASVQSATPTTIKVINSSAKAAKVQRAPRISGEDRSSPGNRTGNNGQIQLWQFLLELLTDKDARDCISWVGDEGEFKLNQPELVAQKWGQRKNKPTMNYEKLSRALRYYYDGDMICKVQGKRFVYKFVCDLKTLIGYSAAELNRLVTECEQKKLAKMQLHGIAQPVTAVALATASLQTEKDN
# In short: as §1
# ERG = biological target: T4, ERG (Homo sapiens, UniProt P11308 1-479); details: protein: recombinant; tags: N-terminal GST; dsDNA, one strand shown
# T4 sequence: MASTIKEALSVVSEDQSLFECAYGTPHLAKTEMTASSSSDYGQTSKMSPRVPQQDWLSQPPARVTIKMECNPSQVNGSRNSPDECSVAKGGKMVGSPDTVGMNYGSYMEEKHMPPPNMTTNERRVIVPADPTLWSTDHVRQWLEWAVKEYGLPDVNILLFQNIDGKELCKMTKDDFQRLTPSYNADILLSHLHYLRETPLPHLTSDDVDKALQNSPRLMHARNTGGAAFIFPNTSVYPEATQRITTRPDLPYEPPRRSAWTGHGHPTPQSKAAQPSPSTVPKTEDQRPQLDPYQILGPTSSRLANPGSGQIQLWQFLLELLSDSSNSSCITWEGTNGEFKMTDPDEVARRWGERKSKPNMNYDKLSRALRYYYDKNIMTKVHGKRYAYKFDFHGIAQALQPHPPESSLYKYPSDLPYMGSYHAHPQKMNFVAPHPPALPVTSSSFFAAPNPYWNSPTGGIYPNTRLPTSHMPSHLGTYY
# In short: as §1
# ELF1 = ELF1 (Homo sapiens, UniProt P32519 1-619); details: protein: recombinant; tags: N-terminal GST; dsDNA, one strand shown
# Chain of ELF1 (P32519 whole entry): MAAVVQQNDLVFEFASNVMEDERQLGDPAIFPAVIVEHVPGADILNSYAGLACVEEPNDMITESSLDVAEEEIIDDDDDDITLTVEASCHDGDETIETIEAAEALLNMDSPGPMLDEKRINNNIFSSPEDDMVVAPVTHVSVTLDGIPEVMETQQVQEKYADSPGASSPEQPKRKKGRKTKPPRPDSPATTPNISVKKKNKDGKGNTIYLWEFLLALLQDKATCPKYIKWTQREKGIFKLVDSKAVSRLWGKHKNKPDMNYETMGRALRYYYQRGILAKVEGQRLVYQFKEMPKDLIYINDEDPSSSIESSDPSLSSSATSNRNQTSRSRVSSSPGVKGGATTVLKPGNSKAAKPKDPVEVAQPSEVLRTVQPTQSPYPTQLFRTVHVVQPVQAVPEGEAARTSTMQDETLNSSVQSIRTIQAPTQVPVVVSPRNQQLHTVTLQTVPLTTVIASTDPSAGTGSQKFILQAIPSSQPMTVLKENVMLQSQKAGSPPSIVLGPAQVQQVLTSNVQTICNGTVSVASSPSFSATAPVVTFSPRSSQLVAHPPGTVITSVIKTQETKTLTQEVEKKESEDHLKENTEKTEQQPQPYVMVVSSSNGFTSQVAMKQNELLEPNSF
# In short: as §1
# EHF = biological target: T5, EHF (Homo sapiens, UniProt Q9NZC4 1-300); details: protein: recombinant; tags: N-terminal GST; dsDNA, one strand shown
# T5 sequence: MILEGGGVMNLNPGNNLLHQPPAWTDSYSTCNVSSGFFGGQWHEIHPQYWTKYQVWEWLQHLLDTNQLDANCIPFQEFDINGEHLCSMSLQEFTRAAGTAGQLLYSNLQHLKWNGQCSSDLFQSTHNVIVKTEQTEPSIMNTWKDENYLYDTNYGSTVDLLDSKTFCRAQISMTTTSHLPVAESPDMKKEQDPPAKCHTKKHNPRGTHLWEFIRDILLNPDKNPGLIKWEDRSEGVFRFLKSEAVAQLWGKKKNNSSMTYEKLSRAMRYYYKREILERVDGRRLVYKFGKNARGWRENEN
# In short: as §1
# SPI1 = SPI1 (Homo sapiens, UniProt P17947 1-270); details: protein: recombinant; tags: N-terminal GST; dsDNA, one strand shown
# In short: as §1
# SPIB = SPIB (Homo sapiens, UniProt Q01892 1-262); details: protein: recombinant; tags: N-terminal GST; dsDNA, one strand shown
# Chain of SPIB (Q01892 whole entry): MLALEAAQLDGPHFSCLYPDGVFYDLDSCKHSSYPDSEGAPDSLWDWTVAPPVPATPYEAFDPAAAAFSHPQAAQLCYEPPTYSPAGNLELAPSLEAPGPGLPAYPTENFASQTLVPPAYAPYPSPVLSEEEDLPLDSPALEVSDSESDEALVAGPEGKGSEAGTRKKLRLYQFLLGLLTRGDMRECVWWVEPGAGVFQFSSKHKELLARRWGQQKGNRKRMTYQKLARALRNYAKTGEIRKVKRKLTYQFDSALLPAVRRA
# In short: as §1
# ELK3 = biological target: T6, ELK3 (Homo sapiens, UniProt P41970 1-407); details: protein: recombinant; tags: N-terminal GST; dsDNA, one strand shown
# T6 sequence: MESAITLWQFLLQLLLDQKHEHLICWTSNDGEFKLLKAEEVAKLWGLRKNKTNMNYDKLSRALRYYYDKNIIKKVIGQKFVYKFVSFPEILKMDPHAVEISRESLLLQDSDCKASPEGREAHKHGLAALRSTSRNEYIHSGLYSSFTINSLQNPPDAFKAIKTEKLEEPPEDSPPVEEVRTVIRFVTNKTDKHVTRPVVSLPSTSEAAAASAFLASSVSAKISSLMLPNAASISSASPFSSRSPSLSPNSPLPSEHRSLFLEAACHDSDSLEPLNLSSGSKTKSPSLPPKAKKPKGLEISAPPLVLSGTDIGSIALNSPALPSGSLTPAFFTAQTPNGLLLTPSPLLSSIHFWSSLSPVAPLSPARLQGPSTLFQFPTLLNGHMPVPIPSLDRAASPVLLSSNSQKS
# In short: as §1
# FEV = biological target: T7, FEV (Homo sapiens, UniProt Q99581 1-238); details: protein: recombinant; tags: N-terminal GST; dsDNA, one strand shown
# T7 sequence: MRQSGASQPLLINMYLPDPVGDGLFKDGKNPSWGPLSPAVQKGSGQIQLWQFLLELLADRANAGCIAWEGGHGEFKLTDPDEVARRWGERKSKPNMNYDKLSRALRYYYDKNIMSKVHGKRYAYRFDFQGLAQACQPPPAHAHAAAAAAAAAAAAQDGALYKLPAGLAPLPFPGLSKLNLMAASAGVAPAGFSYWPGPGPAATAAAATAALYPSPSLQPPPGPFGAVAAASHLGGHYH
# In short: as §1
# ETV5 = ETV5 (Homo sapiens, UniProt P41161 1-510); details: protein: recombinant; tags: N-terminal GST; dsDNA, one strand shown
# Chain of ETV5 (P41161 whole entry): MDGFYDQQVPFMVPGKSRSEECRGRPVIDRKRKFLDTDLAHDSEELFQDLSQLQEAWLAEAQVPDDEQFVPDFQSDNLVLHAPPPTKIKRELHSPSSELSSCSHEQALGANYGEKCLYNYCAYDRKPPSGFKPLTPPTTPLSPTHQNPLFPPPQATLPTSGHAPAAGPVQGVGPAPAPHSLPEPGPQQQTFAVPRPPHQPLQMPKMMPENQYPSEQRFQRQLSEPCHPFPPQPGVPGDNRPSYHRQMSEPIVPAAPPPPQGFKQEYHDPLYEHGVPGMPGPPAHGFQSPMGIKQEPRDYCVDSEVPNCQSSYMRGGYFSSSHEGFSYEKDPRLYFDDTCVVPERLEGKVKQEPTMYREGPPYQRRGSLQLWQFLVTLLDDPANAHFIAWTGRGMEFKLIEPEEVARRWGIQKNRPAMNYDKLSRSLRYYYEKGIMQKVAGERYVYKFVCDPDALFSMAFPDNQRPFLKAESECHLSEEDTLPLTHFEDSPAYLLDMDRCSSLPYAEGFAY
# In short: as §1
# HSF1 = HSF1 (Homo sapiens, UniProt Q00613 1-529); details: protein: recombinant; tags: N-terminal GST; chain copies: 3; dsDNA, one strand shown
# Chain of HSF1 (Q00613 whole entry): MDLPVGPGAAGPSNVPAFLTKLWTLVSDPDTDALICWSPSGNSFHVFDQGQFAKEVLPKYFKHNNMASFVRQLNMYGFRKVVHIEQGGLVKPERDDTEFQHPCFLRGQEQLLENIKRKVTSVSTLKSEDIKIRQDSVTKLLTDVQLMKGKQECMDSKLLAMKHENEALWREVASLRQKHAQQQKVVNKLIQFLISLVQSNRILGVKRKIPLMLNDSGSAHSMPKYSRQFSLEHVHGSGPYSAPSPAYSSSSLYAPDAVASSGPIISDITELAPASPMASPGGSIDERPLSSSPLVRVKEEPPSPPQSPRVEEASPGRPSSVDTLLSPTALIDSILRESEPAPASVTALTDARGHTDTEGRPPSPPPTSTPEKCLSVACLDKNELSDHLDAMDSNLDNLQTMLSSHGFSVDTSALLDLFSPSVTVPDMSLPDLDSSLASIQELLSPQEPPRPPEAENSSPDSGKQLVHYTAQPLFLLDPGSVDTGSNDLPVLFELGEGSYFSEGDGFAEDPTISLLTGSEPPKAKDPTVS
# In short: as §1
# SPIC = biological target: T8, SPIC (Homo sapiens, UniProt Q8N5J4 1-248); details: protein: recombinant; tags: N-terminal GST; dsDNA, one strand shown
# T8 sequence: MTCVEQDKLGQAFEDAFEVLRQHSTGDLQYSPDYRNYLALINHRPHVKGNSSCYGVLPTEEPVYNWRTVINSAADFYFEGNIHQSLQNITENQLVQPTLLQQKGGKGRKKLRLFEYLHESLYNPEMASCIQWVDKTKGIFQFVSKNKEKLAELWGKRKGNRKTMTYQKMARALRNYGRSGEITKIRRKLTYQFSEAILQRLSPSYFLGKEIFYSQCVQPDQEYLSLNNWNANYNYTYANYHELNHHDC
# In short: as §1
# ELF4 = ELF4 (Homo sapiens, UniProt Q99607 1-663); details: protein: recombinant; tags: N-terminal GST; dsDNA, one strand shown
# Chain of ELF4 (Q99607 whole entry): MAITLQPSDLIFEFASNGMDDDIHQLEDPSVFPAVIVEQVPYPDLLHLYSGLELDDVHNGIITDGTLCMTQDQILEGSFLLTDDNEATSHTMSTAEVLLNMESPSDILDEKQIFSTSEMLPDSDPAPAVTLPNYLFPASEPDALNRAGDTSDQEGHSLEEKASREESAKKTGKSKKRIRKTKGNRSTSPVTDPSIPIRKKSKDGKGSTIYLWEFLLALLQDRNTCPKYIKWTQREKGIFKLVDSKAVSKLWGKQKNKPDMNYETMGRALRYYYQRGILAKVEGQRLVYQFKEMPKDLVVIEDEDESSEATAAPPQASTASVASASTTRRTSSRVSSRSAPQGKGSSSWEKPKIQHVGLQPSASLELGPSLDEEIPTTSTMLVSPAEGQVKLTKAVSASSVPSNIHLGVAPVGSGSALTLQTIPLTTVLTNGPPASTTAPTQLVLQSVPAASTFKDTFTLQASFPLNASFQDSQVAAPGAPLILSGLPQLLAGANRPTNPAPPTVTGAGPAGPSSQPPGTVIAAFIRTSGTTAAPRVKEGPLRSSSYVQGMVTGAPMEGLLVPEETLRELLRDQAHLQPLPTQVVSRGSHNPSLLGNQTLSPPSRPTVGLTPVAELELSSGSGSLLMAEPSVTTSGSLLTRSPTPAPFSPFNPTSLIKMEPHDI
# In short: as §1
# ELK4 = biological target: T9, ELK4 (Homo sapiens, UniProt P28324-2 1-405); details: protein: recombinant; tags: N-terminal GST; dsDNA, one strand shown
# T9 sequence: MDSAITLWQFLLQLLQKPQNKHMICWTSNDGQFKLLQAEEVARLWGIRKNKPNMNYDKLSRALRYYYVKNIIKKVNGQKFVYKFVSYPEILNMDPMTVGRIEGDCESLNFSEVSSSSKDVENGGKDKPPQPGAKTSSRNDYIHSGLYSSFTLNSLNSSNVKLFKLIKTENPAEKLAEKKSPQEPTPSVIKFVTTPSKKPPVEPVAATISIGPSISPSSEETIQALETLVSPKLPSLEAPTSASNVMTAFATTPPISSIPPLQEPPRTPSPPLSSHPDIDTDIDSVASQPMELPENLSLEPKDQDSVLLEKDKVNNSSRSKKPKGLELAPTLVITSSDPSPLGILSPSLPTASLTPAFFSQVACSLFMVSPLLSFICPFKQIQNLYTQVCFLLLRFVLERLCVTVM
# In short: as §1
# ETV2 = biological target: T10, ETV2 (Homo sapiens, UniProt O00321 1-342); details: protein: recombinant; tags: N-terminal GST; dsDNA, one strand shown
# T10 sequence: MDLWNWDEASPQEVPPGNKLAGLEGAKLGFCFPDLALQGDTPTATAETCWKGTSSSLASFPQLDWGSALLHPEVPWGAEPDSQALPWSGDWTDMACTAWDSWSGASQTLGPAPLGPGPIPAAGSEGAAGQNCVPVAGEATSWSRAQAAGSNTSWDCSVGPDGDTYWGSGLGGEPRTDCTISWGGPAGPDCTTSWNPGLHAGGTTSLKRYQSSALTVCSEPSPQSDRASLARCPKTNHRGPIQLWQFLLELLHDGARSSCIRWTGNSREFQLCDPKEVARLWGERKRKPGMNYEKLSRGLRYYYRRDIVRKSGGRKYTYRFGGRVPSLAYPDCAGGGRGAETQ
# In short: as §1
# ELF3 = biological target: T11, ELF3 (Homo sapiens, UniProt P78545 1-371); details: protein: recombinant; tags: N-terminal GST; dsDNA, one strand shown
# T11 sequence: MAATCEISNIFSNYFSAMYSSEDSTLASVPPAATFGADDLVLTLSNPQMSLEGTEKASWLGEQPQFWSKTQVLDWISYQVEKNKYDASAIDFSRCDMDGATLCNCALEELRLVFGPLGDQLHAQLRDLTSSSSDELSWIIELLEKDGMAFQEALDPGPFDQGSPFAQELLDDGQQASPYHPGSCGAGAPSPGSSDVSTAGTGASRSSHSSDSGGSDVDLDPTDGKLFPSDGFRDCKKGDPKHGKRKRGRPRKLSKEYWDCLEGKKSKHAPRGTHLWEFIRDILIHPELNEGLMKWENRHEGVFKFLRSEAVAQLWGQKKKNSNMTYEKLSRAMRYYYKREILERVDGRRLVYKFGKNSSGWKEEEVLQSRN
# In short: as §1
# CRX = CRX (Homo sapiens, UniProt O43186 1-299); details: protein: recombinant; tags: N-terminal GST; dsDNA, one strand shown
# Chain of CRX (O43186 whole entry): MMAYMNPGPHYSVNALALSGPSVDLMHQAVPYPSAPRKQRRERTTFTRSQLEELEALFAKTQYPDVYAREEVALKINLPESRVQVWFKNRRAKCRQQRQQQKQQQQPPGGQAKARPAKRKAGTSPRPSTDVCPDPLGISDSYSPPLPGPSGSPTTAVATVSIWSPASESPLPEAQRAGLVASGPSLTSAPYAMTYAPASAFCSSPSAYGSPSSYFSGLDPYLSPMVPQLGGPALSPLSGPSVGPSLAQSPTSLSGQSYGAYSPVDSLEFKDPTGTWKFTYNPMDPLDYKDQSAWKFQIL
# In short: as §1
# ETV1 = ETV1 (Homo sapiens, UniProt P50549 1-477); details: protein: recombinant; tags: N-terminal GST; dsDNA, one strand shown
# Chain of ETV1 (P50549 whole entry): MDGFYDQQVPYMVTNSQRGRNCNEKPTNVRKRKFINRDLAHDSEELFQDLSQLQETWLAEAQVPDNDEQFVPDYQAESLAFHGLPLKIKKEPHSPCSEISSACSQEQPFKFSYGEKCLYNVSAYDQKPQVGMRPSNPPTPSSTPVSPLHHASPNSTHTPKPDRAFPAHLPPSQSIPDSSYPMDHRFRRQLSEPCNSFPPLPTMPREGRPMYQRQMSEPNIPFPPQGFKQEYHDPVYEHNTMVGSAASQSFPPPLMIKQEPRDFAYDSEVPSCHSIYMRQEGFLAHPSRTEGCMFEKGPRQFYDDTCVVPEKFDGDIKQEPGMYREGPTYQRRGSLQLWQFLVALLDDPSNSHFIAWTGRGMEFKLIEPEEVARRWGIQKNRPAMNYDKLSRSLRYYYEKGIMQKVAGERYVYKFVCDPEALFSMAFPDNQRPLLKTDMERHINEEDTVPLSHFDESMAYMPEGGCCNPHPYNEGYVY
# In short: as §1
sequence,measurement,setting,value
GTTTCC,binding signal,FLI1,"2.66 fold enrichment (6-mer frequency, TF over GST control)"
same,binding signal,ELK1,"2.9 fold enrichment (6-mer frequency, TF over GST control)"
same,binding signal,GABPA,"2.56 fold enrichment (6-mer frequency, TF over GST control)"
same,binding signal,ERG,"3.43 fold enrichment (6-mer frequency, TF over GST control)"
same,binding signal,ELF1,"2.58 fold enrichment (6-mer frequency, TF over GST control)"
same,binding signal,EHF,"2.77 fold enrichment (6-mer frequency, TF over GST control)"
same,binding signal,SPI1,"2.67 fold enrichment (6-mer frequency, TF over GST control)"
same,binding signal,SPIB,"2.84 fold enrichment (6-mer frequency, TF over GST control)"
same,binding signal,ELK3,"2.9 fold enrichment (6-mer frequency, TF over GST control)"
same,binding signal,FEV,"3.32 fold enrichment (6-mer frequency, TF over GST control)"
same,binding signal,ETV5,"3.01 fold enrichment (6-mer frequency, TF over GST control)"
same,binding signal,HSF1,"1.42 fold enrichment (6-mer frequency, TF over GST control)"
same,binding signal,SPIC,"2.6 fold enrichment (6-mer frequency, TF over GST control)"
same,binding signal,ELF4,"2.56 fold enrichment (6-mer frequency, TF over GST control)"
same,binding signal,ELK4,"2.16 fold enrichment (6-mer frequency, TF over GST control)"
same,binding signal,ETV2,"2.42 fold enrichment (6-mer frequency, TF over GST control)"
same,binding signal,ELF3,"2.55 fold enrichment (6-mer frequency, TF over GST control)"
same,binding signal,CRX,"1.08 fold enrichment (6-mer frequency, TF over GST control)"
same,binding signal,ETV1,"2.65 fold enrichment (6-mer frequency, TF over GST control)"
